For part of these data: Entries with a potency or affinity are not part of this list.
Assays:
Set-up in all cases: scale not given: direction of the effect not stated beside the values
[1] = target: Protein translocase subunit SecA (Escherichia coli (strain K12)) (UniProt P10408); assay: Assay to Identify E. coli SecA ATPase Inhibitors; assay type: functional; details: 30 µM
[2] = target: T1, Ubiquitin-activating enzyme e1, putative (Leishmania donovani (strain BPK282A1)) (UniProt E9BSI1); assay: Leishmania donovani Ubiquitin Activating Enzyme (LdE1); assay type: functional; details: 30 µM
T1 sequence (whole entry): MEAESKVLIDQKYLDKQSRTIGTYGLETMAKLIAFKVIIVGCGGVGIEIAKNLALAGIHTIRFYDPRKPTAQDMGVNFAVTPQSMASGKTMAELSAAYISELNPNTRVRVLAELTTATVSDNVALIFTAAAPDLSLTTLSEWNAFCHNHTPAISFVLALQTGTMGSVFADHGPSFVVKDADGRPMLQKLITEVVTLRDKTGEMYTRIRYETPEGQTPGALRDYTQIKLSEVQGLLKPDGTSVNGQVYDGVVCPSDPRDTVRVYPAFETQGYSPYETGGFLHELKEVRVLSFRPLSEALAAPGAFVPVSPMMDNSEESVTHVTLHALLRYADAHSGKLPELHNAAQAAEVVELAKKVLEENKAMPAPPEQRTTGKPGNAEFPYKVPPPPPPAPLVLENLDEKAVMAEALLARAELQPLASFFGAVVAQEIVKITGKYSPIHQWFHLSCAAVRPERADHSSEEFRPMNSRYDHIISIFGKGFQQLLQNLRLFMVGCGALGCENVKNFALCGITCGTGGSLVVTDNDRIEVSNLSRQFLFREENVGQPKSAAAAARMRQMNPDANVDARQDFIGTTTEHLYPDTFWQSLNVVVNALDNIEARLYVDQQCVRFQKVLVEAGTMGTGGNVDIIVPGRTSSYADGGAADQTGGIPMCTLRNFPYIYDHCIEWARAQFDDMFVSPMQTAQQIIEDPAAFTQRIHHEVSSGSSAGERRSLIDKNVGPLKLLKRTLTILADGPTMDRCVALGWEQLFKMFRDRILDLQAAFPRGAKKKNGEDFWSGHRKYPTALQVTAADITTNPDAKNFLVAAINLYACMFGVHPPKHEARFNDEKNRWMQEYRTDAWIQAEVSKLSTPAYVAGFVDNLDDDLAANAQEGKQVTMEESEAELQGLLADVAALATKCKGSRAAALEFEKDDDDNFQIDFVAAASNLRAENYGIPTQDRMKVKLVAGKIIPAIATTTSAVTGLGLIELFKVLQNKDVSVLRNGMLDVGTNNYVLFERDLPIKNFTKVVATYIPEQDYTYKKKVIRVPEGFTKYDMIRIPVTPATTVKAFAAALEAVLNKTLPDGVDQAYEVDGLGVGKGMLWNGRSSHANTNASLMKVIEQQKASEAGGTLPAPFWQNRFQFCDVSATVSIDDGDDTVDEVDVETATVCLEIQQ

[3] = target: Sialic acid-binding Ig-like lectin 9 (Homo sapiens) (UniProt Q9Y336); assay: Hs-Siglec9 ALPHAscreen SOP 20170721; details: 10 µM
Sequence of Sialic acid-binding Ig-like lectin 9 (Homo sapiens) (Q9Y336 whole entry): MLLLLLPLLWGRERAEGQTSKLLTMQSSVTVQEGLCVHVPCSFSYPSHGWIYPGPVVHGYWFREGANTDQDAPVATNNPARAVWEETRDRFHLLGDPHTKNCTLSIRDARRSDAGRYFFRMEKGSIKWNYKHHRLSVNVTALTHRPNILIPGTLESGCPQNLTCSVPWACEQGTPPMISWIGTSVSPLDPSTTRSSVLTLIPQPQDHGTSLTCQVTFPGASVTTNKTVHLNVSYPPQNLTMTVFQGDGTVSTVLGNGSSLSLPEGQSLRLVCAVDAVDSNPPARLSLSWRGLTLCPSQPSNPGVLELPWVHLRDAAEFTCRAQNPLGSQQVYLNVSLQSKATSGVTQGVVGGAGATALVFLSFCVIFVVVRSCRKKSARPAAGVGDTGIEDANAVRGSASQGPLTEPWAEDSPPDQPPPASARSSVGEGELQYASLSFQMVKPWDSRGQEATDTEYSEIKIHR

Trypanosoma cruzi = assay: Trypanosoma cruzi phosphomannomutase and mannose-1-phosphate guanylyltransferase assay; assay type: functional; details: 10 µM
[4] = target: T2, Arginase-2, mitochondrial (Homo sapiens) (UniProt P78540); assay: in vitro enzyme assay to detect the production of urea directly proportional to the activity of Arginase II; assay type: functional; details: 33.3 µM; further: in the data most compounds retested in dose-response had high values
T2 sequence (whole entry): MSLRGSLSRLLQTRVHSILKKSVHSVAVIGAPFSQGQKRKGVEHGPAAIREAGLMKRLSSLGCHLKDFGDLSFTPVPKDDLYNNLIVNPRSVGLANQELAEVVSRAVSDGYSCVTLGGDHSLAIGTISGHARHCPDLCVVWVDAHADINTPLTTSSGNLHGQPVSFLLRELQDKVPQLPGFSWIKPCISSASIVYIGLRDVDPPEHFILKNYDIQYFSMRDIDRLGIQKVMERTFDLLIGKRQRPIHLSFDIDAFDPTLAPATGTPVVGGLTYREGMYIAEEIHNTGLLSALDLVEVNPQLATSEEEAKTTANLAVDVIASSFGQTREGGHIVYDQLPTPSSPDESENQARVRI

[5] = target: T3, Proteasome subunit beta (Trypanosoma cruzi) (UniProt O96673); assay: Trypanosoma cruzi proteasome chymotrypsin-like activity (TcProtChymo) assay.; further: in the data most compounds retested in dose-response had high values; assay type: functional; details: 9.37 µM
T3 sequence (whole entry): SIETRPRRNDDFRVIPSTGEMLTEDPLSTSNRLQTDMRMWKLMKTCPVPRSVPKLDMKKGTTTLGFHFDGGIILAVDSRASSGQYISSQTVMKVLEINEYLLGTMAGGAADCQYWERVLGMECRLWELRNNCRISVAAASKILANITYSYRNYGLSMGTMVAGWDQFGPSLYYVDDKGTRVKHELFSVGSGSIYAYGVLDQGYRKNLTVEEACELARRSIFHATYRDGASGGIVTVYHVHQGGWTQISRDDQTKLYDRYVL

Homo sapiens = species on record: Homo sapiens; assay: To identify inhibition of the IFN signalling (Jak-Stat) pathway via expression of an eGFP reporter gene under the control of an IFN-stimulated response element (ISRE) containing MxA promoter.; assay type: functional; details: 30 µM
[6] = target: T4, Tyrosyl-tRNA synthetase, putative (Trypanosoma cruzi (strain CL Brener)) (UniProt Q4DSP6); assay: Trypanosoma cruzi tyrosyl tRNA synthetase (TcYRS) _High Tyrosine SOP; assay type: functional; details: 30 µM; further: in the data most compounds retested in dose-response had high values
T4 sequence (whole entry): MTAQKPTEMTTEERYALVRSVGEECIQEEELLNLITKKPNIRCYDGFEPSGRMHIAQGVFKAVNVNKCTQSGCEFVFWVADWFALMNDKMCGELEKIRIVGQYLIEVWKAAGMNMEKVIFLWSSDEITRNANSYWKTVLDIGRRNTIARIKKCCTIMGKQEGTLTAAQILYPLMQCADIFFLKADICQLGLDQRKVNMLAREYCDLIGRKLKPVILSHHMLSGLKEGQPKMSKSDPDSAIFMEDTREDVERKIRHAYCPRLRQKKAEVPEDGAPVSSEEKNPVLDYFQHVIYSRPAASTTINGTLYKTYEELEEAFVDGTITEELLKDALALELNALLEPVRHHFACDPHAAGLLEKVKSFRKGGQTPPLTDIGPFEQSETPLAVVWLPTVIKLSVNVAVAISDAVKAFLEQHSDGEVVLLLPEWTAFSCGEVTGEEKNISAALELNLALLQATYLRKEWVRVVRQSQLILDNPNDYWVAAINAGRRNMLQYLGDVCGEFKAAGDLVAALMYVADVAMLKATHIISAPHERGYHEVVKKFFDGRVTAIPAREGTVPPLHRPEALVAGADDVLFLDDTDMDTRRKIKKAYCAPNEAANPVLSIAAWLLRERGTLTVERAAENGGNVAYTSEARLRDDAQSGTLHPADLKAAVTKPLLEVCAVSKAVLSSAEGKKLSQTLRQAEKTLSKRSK

[7] = target: T4, Tyrosyl-tRNA synthetase, putative (Trypanosoma cruzi (strain CL Brener)); assay: Trypanosoma cruzi tyrosyl tRNA synthetase (TcYRS) SOP; assay type: functional; details: 30 µM
[8] = target: Chromo domain-containing protein 1 (Saccharomyces cerevisiae (strain ATCC 204508 / S288c) (Baker's yeast)) (UniProt P32657); assay: ScCHD-1 Enzyme Inhibition Assay; assay type: functional; details: 30 µM; further: in the data most compounds retested in dose-response had high values
Sequence of Chromo domain-containing protein 1 (Saccharomyces cerevisiae (strain ATCC 204508 / S288c) (Baker's yeast)) (P32657 whole entry, the tested form may be a part): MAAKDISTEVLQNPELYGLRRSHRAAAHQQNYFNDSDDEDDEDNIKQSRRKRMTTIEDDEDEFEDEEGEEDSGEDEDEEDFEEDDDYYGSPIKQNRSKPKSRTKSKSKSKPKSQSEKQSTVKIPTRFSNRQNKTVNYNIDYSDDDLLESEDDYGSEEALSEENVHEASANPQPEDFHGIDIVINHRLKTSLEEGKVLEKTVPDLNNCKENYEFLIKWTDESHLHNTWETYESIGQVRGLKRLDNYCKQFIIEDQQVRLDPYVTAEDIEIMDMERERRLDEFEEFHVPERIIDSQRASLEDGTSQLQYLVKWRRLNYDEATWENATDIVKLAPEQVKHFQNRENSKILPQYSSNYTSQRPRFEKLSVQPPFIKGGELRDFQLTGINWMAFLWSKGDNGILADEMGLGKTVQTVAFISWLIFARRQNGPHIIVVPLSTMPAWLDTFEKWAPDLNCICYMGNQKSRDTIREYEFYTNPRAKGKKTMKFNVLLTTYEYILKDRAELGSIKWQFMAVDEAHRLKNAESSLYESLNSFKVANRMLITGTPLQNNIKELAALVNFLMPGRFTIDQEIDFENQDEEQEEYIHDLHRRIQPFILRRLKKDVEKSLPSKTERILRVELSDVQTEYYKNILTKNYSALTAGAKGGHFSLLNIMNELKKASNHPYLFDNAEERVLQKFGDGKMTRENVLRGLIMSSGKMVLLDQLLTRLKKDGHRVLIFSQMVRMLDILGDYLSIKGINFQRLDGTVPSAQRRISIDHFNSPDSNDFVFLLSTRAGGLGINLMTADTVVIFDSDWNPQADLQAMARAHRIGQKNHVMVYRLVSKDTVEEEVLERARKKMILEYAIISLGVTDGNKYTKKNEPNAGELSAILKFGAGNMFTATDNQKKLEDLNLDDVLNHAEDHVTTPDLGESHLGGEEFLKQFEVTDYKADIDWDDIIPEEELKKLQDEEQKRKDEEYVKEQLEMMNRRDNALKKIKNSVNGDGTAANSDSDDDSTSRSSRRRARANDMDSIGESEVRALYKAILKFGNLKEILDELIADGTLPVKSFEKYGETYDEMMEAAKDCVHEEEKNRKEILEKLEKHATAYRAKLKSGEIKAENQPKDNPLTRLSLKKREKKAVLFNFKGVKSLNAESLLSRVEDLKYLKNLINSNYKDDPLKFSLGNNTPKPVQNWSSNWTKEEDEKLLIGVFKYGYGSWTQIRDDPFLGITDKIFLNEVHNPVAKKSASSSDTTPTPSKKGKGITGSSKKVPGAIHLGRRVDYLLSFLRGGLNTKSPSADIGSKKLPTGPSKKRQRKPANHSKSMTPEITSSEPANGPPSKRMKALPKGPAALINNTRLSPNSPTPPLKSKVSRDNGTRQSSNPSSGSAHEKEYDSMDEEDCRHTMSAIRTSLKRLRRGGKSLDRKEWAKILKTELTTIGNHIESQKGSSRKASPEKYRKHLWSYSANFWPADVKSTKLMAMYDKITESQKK

Sequence of Protein translocase subunit SecA (Escherichia coli (strain K12)) (P10408 whole entry): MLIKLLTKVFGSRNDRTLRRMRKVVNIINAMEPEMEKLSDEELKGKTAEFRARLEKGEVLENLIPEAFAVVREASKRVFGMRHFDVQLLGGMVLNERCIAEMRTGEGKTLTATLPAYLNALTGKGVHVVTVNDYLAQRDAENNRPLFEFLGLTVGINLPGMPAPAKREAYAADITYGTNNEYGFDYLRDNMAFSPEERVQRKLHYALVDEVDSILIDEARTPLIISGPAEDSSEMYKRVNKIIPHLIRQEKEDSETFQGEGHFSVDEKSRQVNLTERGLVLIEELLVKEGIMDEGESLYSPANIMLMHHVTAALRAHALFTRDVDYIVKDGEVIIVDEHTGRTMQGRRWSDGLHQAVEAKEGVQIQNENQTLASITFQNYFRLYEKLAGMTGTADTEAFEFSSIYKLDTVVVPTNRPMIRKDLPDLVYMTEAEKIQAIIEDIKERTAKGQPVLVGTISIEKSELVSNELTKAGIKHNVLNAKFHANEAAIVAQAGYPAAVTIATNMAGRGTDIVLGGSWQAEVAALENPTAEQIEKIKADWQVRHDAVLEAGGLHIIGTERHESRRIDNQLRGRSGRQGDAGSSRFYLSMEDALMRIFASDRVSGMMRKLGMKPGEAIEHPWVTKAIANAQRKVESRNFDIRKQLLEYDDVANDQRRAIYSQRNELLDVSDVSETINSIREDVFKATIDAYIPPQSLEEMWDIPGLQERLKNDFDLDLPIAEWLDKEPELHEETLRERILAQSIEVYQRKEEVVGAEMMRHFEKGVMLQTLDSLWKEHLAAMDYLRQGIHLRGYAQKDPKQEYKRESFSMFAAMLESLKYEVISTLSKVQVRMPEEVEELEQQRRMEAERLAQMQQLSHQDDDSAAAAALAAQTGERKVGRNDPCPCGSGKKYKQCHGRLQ

COCCN1CC(C(=O)NCc2ccnc(-n3cccn3)c2)CC1=O (stereo not given)
Percent Effect [1]: -3.79% | Percent Effect [2]: -5.13% | Percent Effect [3]: -5.84% | Percent Effect (Trypanosoma cruzi): -1.22% | Percent Effect [4]: 3.28% | Percent Effect [5]: -1.79% | Percent Effect (Homo sapiens): 23.2% | Percent Effect [6]: -2.39% | Percent Effect [7]: -3.61% | Percent Effect [8]: 6.47%

O=c1c(-c2ccnc(NC3CCOCC3)n2)cnc2sc(Cl)cn12
Percent Effect [1]: 5.59% | Percent Effect [2]: 16% | Percent Effect [3]: -4.95% | Percent Effect (Trypanosoma cruzi): -8.63% | Percent Effect [4]: -2.66% | Percent Effect [5]: 17.7% | Percent Effect (Homo sapiens): 12% | Percent Effect [6]: 1.58% | Percent Effect [7]: 0% | Percent Effect [8]: -10.8%

CC(C)c1cc(N2CCC(CCC(=O)NC3CC3)CC2)n2nccc2n1
Percent Effect [1]: -2.45% | Percent Effect [2]: 5.41% | Percent Effect [3]: 2.79% | Percent Effect (Trypanosoma cruzi): -0.097% | Percent Effect [4]: 2.45% | Percent Effect [5]: 9.76% | Percent Effect (Homo sapiens): 7.29% | Percent Effect [6]: 4.79% | Percent Effect [7]: 12.2% | Percent Effect [8]: -3.08%

CC(C)c1nc(C2CCCN2CC(=O)Nc2ccc(Cl)cn2)no1 (stereo not given)
Percent Effect [1]: -10.5% | Percent Effect [2]: 18.7% | Percent Effect [3]: 16.2% | Percent Effect (Trypanosoma cruzi): 5.62% | Percent Effect [4]: -4.88% | Percent Effect [5]: 8.23% | Percent Effect (Homo sapiens): 4.35% | Percent Effect [6]: 5.79% | Percent Effect [7]: 10.3% | Percent Effect [8]: -14.8%

CCc1nc(C)c(C(=O)NCCN2CCN(C(C)=O)CC2)s1
Percent Effect [1]: -2.42% | Percent Effect [2]: 10.4% | Percent Effect [3]: 4.38% | Percent Effect (Trypanosoma cruzi): -0.373% | Percent Effect [4]: 1.43% | Percent Effect [5]: -0.702% | Percent Effect (Homo sapiens): 15.7% | Percent Effect [6]: 7.84% | Percent Effect [7]: 21.2% | Percent Effect [8]: -6.18%

Cc1ccc(C#N)cc1NC(=O)NC1CCCN(c2ncccn2)C1 (stereo not given)
Percent Effect [1]: -5.74% | Percent Effect [2]: 15.6% | Percent Effect [3]: 3.91% | Percent Effect (Trypanosoma cruzi): -2.98% | Percent Effect [4]: 1.02% | Percent Effect [5]: -1.4% | Percent Effect (Homo sapiens): 20.9% | Percent Effect [6]: 3.92% | Percent Effect [7]: 18.8% | Percent Effect [8]: -8.47%

CCn1cc2c(n1)C(COC)CN(Cc1ccccn1)C2 (stereo not given)
Percent Effect [1]: -4.98% | Percent Effect [2]: 9.09% | Percent Effect [3]: -6.05% | Percent Effect (Trypanosoma cruzi): -2.43% | Percent Effect [4]: -2.43% | Percent Effect [5]: 16.7% | Percent Effect (Homo sapiens): 34.2% | Percent Effect [6]: 2.63% | Percent Effect [7]: 7.69% | Percent Effect [8]: -3.98%

COc1ccc(CN2CCN(C(C)c3nc(C4CC4)no3)CC2)cc1 (stereo not given)
Percent Effect [1]: -1.5% | Percent Effect [2]: 12.8% | Percent Effect [3]: 2.49% | Percent Effect (Trypanosoma cruzi): 3.29% | Percent Effect [4]: -9.43% | Percent Effect [5]: 7.76% | Percent Effect (Homo sapiens): 26.9% | Percent Effect [6]: 3.35% | Percent Effect [7]: 10.8% | Percent Effect [8]: -7.9%

NC(=O)Cn1cc(NC(=O)N2CCCC2)cn1
Percent Effect [1]: 1.14% | Percent Effect [2]: 12.8% | Percent Effect [3]: -7.88% | Percent Effect (Trypanosoma cruzi): -0.469% | Percent Effect [4]: 8.61% | Percent Effect [5]: 11.7% | Percent Effect (Homo sapiens): 19.1% | Percent Effect [6]: 5.26% | Percent Effect [7]: 18.1% | Percent Effect [8]: -4.77%

CC(C)c1cc(CNC(=O)N2CCC(Cc3cnn(C)c3)C2)on1 (stereo not given)
Percent Effect [1]: -5.49% | Percent Effect [2]: 10.3% | Percent Effect [3]: -6.83% | Percent Effect (Trypanosoma cruzi): 5.92% | Percent Effect [4]: -1.23% | Percent Effect [5]: 4.69% | Percent Effect (Homo sapiens): 4.85% | Percent Effect [6]: 1.44% | Percent Effect [7]: 8.43% | Percent Effect [8]: -5.54%

O=C(CCC1CCN(Cc2ncc[nH]2)CC1)Nc1ccccc1Cl
Percent Effect [1]: -2.38% | Percent Effect [2]: -5.41% | Percent Effect [3]: -2.45% | Percent Effect (Trypanosoma cruzi): -0.291% | Percent Effect [4]: -2.45% | Percent Effect [5]: 8.56% | Percent Effect (Homo sapiens): 0.831% | Percent Effect [6]: -0.532% | Percent Effect [7]: 0% | Percent Effect [8]: 4.74%

CC(NC(=O)N1CCN(c2ccccc2)CC1)c1nncn1C (stereo not given)
Percent Effect [1]: 1.88% | Percent Effect [2]: 10.7% | Percent Effect [3]: -3.63% | Percent Effect (Trypanosoma cruzi): -2.81% | Percent Effect [4]: 7.54% | Percent Effect [5]: 11.4% | Percent Effect (Homo sapiens): 13.4% | Percent Effect [6]: 3.68% | Percent Effect [7]: 5.13% | Percent Effect [8]: -13.8%

Source: ChEMBL document CHEMBL3988442, “University of Dundee, Small-Polar-MMV Screening Library” (2021)
